Data published in PubChem BioAssay (EPA / NIEHS).
Calls of active or inactive are those of the source. Rule for the calls: active = hit-call score of the fitted dose curve at least 0.9, where 1 is the maximum; inactive = score below 0.9.

Columns and labels:
Conditions in all cases: mRNA level, 48 h; actives raise or lower the signal
[1] = read-out: Apolipoprotein A-V (APOA5) gene, APOA5 (gene 116519); test: LTEA_HepaRG_APOA5: Life Technologies and Expression Analysis (LTEA) Assay for Apolipoprotein A-V (APOA5) gene using HepaRG (AID 2283474)
In short: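 Readout is APOA5 transcript level by qRT-PCR on Fluidigm dynamic arrays, normalized to three housekeeping genes. HepaRG cultures received chemicals for 48 h at up to 100 uM (half-log steps, 0.5% DMSO), with gain or loss scored relative to DMSO.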

[2] = read-out: Apoptosis regulator Bcl-2 (Homo sapiens) (UniProt P10415); test: LTEA_HepaRG_BCL2: Life Technologies and Expression Analysis (LTEA) Assay for Bcl-2 gene using HepaRG (AID 2283475)
In short: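 Each chemical was tested in duplicate on HepaRG cultures held in serum-free induction medium for 48 h, highest concentration 100 uM with half-log dilutions. Transcript levels came from multiplexed qRT-PCR, normalised to housekeeping genes; activity was scored in either direction relative to DMSO.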

[3] = read-out: Bcl-2 (BID) gene, BID (gene 637); test: LTEA_HepaRG_BID: Life Technologies and Expression Analysis (LTEA) Assay for Bcl-2 (BID) gene using HepaRG (AID 2283476)
In short: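 Assay used HepaRG hepatic cells treated 48 h in serum-free medium with half-log dilutions from 100 uM. Endpoint: BID mRNA, qRT-PCR, normalized to ACTB/GAPDH/POLR2A.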

Caspase-3 (Homo sapiens) = Caspase-3 (Homo sapiens) (UniProt P42574); test: LTEA_HepaRG_CASP3: Life Technologies and Expression Analysis (LTEA) Assay for cysteine-aspartic acid protease (CASP3) using HepaRG (AID 2283477)
Sequence of Caspase-3 (Homo sapiens) (P42574 whole entry, looked up): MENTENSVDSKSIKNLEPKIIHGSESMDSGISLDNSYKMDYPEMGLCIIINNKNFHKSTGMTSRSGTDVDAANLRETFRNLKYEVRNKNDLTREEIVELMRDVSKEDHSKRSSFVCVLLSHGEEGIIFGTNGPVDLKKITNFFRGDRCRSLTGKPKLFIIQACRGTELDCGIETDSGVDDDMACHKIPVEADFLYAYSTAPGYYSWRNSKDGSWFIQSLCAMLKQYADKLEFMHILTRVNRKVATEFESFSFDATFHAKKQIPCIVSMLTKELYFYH
In short: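 Read-out is CASP3 mRNA level by TaqMan qRT-PCR in human HepaRG cells after 48 h chemical exposure. Eight half-log concentrations topping at 100 uM were tested in 0.5% DMSO; gain or loss was fitted relative to DMSO.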

[4] = read-out: Cytochrome P450 (CYP24A1), CYP24A1 (gene 1591); test: LTEA_HepaRG_CYP24A1: Life Technologies and Expression Analysis (LTEA) Assay for Cytochrome P450 (CYP24A1) using HepaRG (AID 2283478)
In short: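 HepaRG, 48 h chemical exposure, 8-pt half-log CRC from 100 uM, 0.5% DMSO vehicle, duplicates. Endpoint: CYP24A1 mRNA by Fluidigm TaqMan qRT-PCR, normalized ACTB/GAPDH/POLR2A; gain/loss fit vs DMSO.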

[5] = read-out: Cytochrome P450 (CYP1A2), CYP1A2 (gene 1544); test: LTEA_HepaRG_CYP1A2: Life Technologies and Expression Analysis (LTEA) Assay for Cytochrome P450 (CYP1A2) using HepaRG (AID 2283479)
In short: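 CYP1A2 transcript induction or loss, quantified by Fluidigm qRT-PCR against three housekeeping genes, was fitted bidirectionally against 0.5% DMSO controls. Human HepaRG cells received eight half-log concentrations from 100 uM over 48 h.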

[6] = read-out: cysteine-aspartic acid protease (CASP8), CASP8 (gene 841); test: LTEA_HepaRG_CASP8: Life Technologies and Expression Analysis (LTEA) Assay for cysteine-aspartic acid protease (CASP8) using HepaRG (AID 2283480)
In short: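 qRT-PCR readout of CASP8 mRNA, normalized to three housekeeping genes, after 48 h chemical exposure of HepaRG cells; 8-point half-log series, top 100 uM, 0.5% DMSO vehicle. Bidirectional curve fitting against DMSO baseline.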

[7] = read-out: Cytochrome P450 (CYP2B6), CYP2B6 (gene 1555); test: LTEA_HepaRG_CYP2B6: Life Technologies and Expression Analysis (LTEA) Assay for Cytochrome P450 (CYP2B6) using HepaRG (AID 2283481)
In short: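 HepaRG cells plated 48 h, switched to serum-free induction medium, then dosed 48 h (8 points, half-log from 100 uM, 0.5% DMSO). RNA isolated; CYP2B6 expression measured by qRT-PCR; gain or loss fitted relative to DMSO.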

[8] = read-out: Cytochrome P450 2C19 (Homo sapiens) (UniProt P33261); test: LTEA_HepaRG_CYP2C19: Life Technologies and Expression Analysis (LTEA) Assay for CYP2C19 using HepaRG (AID 2283482)
In short: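 Transcript levels of CYP2C19 were quantified by qRT-PCR after HepaRG cells were treated for 48 hours with test chemicals up to 100 uM (eight half-log concentrations, 0.5% DMSO vehicle). Gain or loss of signal was fitted relative to DMSO.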

CYP2C8 (gene 1558) = test: LTEA_HepaRG_CYP2C8: Life Technologies and Expression Analysis (LTEA) Assay for CYP2C8 using HepaRG (AID 2283483)
In short: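 HepaRG (human liver line), 48 h chemical exposure, 8-pt half-log series from 100 uM, 0.5% DMSO vehicle. Readout: CYP2C8 transcript by qRT-PCR, housekeeping-normalized. Bidirectional fit vs DMSO baseline.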

CYP2C9 (gene 1559) = test: LTEA_HepaRG_CYP2C9: Life Technologies and Expression Analysis (LTEA) Assay for CYP2C9 using HepaRG (AID 2283484)
In short: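 HepaRG, 48 h dosing, 8-pt half-log series, top 100 uM, 0.5% DMSO vehicle. Read-out: CYP2C9 transcript by TaqMan qRT-PCR, housekeeping-normalized (ACTB/GAPDH/POLR2A). Gain or loss fitted vs DMSO baseline.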

CYP2E1 (gene 1571) = test: LTEA_HepaRG_CYP2E1: Life Technologies and Expression Analysis (LTEA) Assay for CYP2E1 using HepaRG (AID 2283485)
In short: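 Assay uses 48 h exposure of HepaRG hepatic cells, eight concentrations to 100 uM. Expression of CYP2E1 is quantified by TaqMan qRT-PCR with ACTB, GAPDH and POLR2A normalization; curves fitted in both directions relative to vehicle.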

CYP4A11 (gene 1579) = test: LTEA_HepaRG_CYP4A11: Life Technologies and Expression Analysis (LTEA) Assay for CYP4A11 using HepaRG (AID 2283486)
In short: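 HepaRG, 48 h chem exposure, 8 conc (100 uM top, half-log), 0.5% DMSO vehicle; qRT-PCR readout, housekeeping-gene normalized; bidirectional curve fit vs DMSO baseline.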

[9] = read-out: Cytochrome P450 3A4 (Homo sapiens) (UniProt P08684); test: LTEA_HepaRG_CYP3A4: Life Technologies and Expression Analysis (LTEA) Assay for CYP3A4 using HepaRG (AID 2283487)
In short: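 CYP3A4 transcript measured by TaqMan qRT-PCR and normalized to three housekeeping genes after 48 h chemical exposure of human HepaRG cells. Top concentration 100 uM, half-log steps, 0.5% DMSO vehicle; gain or loss fitted against DMSO baseline.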

[10] = read-out: DNA damage-inducible transcript 3 (DDIT3), DDIT3 (gene 1649); test: LTEA_HepaRG_DDIT3: Life Technologies and Expression Analysis (LTEA) Assay for DNA damage-inducible transcript 3 (DDIT3) using HepaRG (AID 2283488)
In short: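 Eight-point concentration-response (100 uM highest, half-log dilutions) in HepaRG, 48 h, duplicate wells. Endpoint: qRT-PCR mRNA, normalized (ACTB, GAPDH, POLR2A), bidirectional fitting with DMSO as baseline.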

[11] = read-out: Pro-epidermal growth factor (Homo sapiens) (UniProt P01133); test: LTEA_HepaRG_EGF: Life Technologies and Expression Analysis (LTEA) Assay for Epidermal growth factor (EGF) using HepaRG (AID 2283489)
In short: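 HepaRG, 48 h dosing, 100 uM top, half-log x8, 0.5% DMSO. Readout: TaqMan qRT-PCR (Fluidigm array), housekeeping-normalized. Gain or loss of signal fit vs DMSO.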

[12] = read-out: Ezrin (EZR), EZR (gene 7430); test: LTEA_HepaRG_EZR: Life Technologies and Expression Analysis (LTEA) Assay for Ezrin (EZR) using HepaRG (AID 2283491)
In short: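 HepaRG, 48 h chemical exposure, 8-pt half-log series from 100 uM, 0.5% DMSO vehicle, duplicates. Read-out: EZR mRNA by TaqMan qRT-PCR (Fluidigm array), housekeeping-normalized; bidirectional curve fit vs DMSO baseline.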

CYP3A5 (gene 1577) = test: LTEA_HepaRG_CYP3A5: Life Technologies and Expression Analysis (LTEA) Assay for CYP3A5 using HepaRG (AID 2283493)
In short: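 Readout was CYP3A5 mRNA by qRT-PCR. HepaRG cultures were exposed for 48 h in serum-free induction medium to chemicals at up to 100 uM, and responses were fitted in both directions relative to DMSO vehicle.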

[13] = read-out: Early growth response protein 1 (EGR1) transcription factor, EGR1 (gene 1958); test: LTEA_HepaRG_EGR1: Life Technologies and Expression Analysis (LTEA) Assay for Early growth response protein 1 (EGR1) transcription factor using HepaRG (AID 2283490)
In short: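 HepaRG, 48 h exposure, 8-pt half-log series from 100 uM, 0.5% DMSO vehicle; EGR1 transcript by TaqMan qRT-PCR (Fluidigm array), housekeeping-normalized; bidirectional fit relative to DMSO baseline.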

[14] = read-out: Cytochrome P450 3A7 (Homo sapiens) (UniProt P24462); test: LTEA_HepaRG_CYP3A7: Life Technologies and Expression Analysis (LTEA) Assay for CYP3A7 using HepaRG (AID 2283492)
In short: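 Human HepaRG liver cells, 48 h post-plating, switched to serum-free induction medium and exposed in duplicate for 48 h. Dosing: 100 uM top, half-log dilutions, 8 points, 0.5% DMSO vehicle. Read-out: CYP3A7 mRNA, gain or loss fitted against DMSO baseline.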

Measured: AC50

Sequence of Cytochrome P450 3A4 (Homo sapiens) (P08684 whole entry, looked up): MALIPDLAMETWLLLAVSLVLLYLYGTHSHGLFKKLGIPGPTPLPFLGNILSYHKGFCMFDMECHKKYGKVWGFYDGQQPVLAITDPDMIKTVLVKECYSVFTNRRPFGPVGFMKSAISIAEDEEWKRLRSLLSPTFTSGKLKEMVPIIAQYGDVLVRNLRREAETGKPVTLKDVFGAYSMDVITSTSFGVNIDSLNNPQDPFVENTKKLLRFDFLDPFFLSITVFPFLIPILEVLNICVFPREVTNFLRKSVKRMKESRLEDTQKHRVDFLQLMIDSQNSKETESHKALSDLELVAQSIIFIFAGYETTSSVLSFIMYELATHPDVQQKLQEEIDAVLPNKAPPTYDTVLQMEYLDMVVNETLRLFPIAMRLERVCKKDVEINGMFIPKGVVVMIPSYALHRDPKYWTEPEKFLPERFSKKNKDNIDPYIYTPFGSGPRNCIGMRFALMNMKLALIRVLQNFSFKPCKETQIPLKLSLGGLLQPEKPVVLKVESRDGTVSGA
Sequence of Cytochrome P450 3A7 (Homo sapiens) (P24462 whole entry, looked up): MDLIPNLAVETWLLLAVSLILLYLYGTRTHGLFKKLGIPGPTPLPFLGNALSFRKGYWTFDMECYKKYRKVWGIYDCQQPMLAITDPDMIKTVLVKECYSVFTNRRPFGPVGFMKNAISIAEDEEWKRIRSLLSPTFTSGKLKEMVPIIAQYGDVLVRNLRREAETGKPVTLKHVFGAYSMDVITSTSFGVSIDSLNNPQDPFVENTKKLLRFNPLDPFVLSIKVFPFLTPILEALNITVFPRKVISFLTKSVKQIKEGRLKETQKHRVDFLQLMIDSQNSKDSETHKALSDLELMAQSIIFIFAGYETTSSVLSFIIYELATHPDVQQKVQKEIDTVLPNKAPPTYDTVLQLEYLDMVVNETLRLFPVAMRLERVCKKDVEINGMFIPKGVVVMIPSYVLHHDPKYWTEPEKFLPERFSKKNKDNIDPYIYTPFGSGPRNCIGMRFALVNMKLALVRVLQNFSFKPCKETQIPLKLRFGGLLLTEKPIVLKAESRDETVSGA
Sequence of Cytochrome P450 2C19 (Homo sapiens) (P33261 whole entry, looked up): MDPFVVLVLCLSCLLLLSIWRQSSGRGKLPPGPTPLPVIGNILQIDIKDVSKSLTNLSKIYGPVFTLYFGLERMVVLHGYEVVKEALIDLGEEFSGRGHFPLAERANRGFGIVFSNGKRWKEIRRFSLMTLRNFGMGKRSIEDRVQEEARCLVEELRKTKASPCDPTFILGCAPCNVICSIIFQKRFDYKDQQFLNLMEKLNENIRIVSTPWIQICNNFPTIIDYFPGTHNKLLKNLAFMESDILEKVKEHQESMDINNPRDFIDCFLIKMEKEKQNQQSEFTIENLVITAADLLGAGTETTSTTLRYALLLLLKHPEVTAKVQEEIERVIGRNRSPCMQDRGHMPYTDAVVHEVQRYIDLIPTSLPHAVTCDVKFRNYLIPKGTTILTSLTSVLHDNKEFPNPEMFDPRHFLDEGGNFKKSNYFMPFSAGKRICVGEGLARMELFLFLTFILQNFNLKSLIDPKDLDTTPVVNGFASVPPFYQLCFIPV
Sequence of Apoptosis regulator Bcl-2 (Homo sapiens) (P10415 whole entry, looked up): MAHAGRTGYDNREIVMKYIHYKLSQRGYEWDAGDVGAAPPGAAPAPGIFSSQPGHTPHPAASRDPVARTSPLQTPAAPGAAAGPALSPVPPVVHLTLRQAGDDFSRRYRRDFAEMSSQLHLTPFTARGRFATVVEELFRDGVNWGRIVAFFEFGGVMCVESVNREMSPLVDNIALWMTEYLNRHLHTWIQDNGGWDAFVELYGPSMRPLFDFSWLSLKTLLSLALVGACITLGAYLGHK

CC(C)(O)c1cnn2c(-c3ccc(F)c(-c4c(F)cccc4C#N)c3)cnc2n1
active: [5] 29.7 µM | [7] 0.705 µM | [8] 0.365 µM | CYP2C9 (gene 1559) 0.291 µM | CYP2E1 (gene 1571) 4.43 µM | CYP4A11 (gene 1579) 1.51 µM | [9] 0.263 µM
not listed: [13] | [14]
inactive: all other assays above

O=Cc1ccco1
not listed: [7] | [13] | [14]
inactive: all other assays above

CCC(C)c1ccc(O)cc1 (stereo unspecified)
not listed: [5]
inactive: all other assays above

C=CCc1ccc2c(c1)OCO2
active: [7] 18.4 µM
not listed: [13] | [14]
inactive: all other assays above

Clc1ccc(C(c2ccc(Cl)cc2)C(Cl)(Cl)Cl)cc1
inactive: [3] | Caspase-3 (Homo sapiens) | [4] | [5] | [6] | [11]
active: [1] 50 µM | [2] 50 µM | [7] 1.14 µM | [8] 2.78 µM | CYP2C8 (gene 1558) 12.5 µM | CYP2C9 (gene 1559) 0.549 µM | CYP2E1 (gene 1571) 50 µM | CYP4A11 (gene 1579) 50 µM | [10] 50 µM | [12] 50 µM

c1ccc(C2CO2)cc1 (stereo unspecified)
not listed: [5]
inactive: all other assays above

c1ccc(NNc2ccccc2)cc1
active: [7] 5.26 µM
not listed: [5]
inactive: all other assays above
